# Laboratory results taken from PubChem BioAssay (NCI).
# About 83,000 compounds went through this panel and 20% of them were active in at least one assay; those are over-represented in the sample as a whole.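 48-hour exposure, single concentration, 96-well plates; percent growth endpoint where 0 means no net growth. Active: below 10.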 Values without a mark were called inactive. Calls of active or inactive are those of the source.
# System: IGROV1 ovarian
# Test: NCI-60 one-dose screen, 48 h (100 = growth as untreated, 0 = no growth, -100 = all killed)
# Conditions: 10 µM unless noted
# Description: Growth inhibition of the IGROV1 human tumor cell line is measured as a screen for anti-cancer activity. Cells are grown in 96 well plates and exposed to the test compound for 48 hours. Compounds are tested at a single concentration, which is 10^-5 M for most compounds. The reported endpoint is percent growth (GI% or GIPRCNT), where numbers from 0 - 100% represent growth inhibition, and numbers from -100% - 0 represent cell death. For example, a value of 40 represents 60% growth inhibition. A value of 0 means no net growth occurred over the course of the experiment. A value of -40 indicates 40% of cells at the beginning of the experiment died by the end of the experiment. A value of -100 means all cells are dead at the end of the experiment.
# NCI-60 Human Tumor Cell Lines Screen was performed using the standard one-dose NCI protocol, which is described in more detail at https://dtp.cancer.gov/discovery_development/nci-60/default.htm.
# Compounds with GIPRCNT values below 10 were considered active. Activity score was based on GIPRCNT using the following formula: […]
# Score is 0 for GIPRCNT values of 100 or above, 50 for GIPRCNT values of 0, and 100 for GIPRCNT values of -100.
row,SMILES,growth
1,O=C(Nc1ccc(Br)cc1F)c1cc(I)ccc1O,16.6%
2,COC(=O)c1c2c(c(C)[n+]([O-])c1C)C(=O)C(NCc1ccc(Br)cc1)=CC2=O,5.51% (active)
3,O=C(NC1CCN(Cc2ccccc2)CC1)c1cc(C(=O)NC2CCN(Cc3ccccc3)CC2)cc(C(=O)NC2CCN(Cc3ccccc3)CC2)c1,-33.7% (active)
4,C=C(C)CCC(C)N1CCC(N2CCC(C(=O)NCCc3ccccc3)CC2)CC1 (stereo not given),69.5%
5,Cc1ccc(S(=O)c2ccc([N+](=O)[O-])c3nonc23)cc1 (stereo not given),104%
6,CCCCC1CCc2cccc3c(SCC(=O)N(C)c4ccc(Cl)cc4)cc[n+]1c23 (stereo not given),121%
7,O=C(NC1CCCCC1)C(c1cccs1)N(CCc1ccccc1)C(=O)c1ccco1 (stereo not given),97.7%
8,COc1ccc(C2Nc3nc(OC)n(C)c(=O)c3N=C3c4ccccc4C(=O)C32)cc1 (stereo not given),140%
9,CCOC(=O)c1ccc2[nH]c(-c3ccccc3)cc(=O)c2c1,92.5%
10,CN(C)CCNc1cc(-c2ccccc2)nc2ccccc12,-64% (active)
11,CCCCN1CCN(c2ccc3nc(-c4ccc5nc(-c6ccc(OC)c(OC)c6)[nH]c5c4)[nH]c3c2)CC1,-13.2% (active)
12,CCCCC1COc2cccc3c2N1C=C/C3=C\C(=O)N(C)c1ccccc1 (stereo not given),56.1%
13,CC(C)CCNCC(O)Cn1c2ccccc2c2ccccc21 (stereo not given),10.3%
14,O=C(/C=C/c1ccc(C(F)(F)F)cc1)c1ccc(Nc2nc(NCCO)nc(Nc3ccc(Cl)cc3)n2)cc1,83.5%
15,CCOC(=O)c1ccc(N=Cc2sc(=O)[nH]c2O)cc1,87.1%
16,Nc1nc(Nc2cccc(F)c2)nc2ccccc12,28%
17,Cc1nn(-c2nc3ccccc3[nH]2)c2c1C(c1ccc(OCC(N)=O)cc1)CC(=O)N2 (stereo not given),109%
18,COc1cc(C#N)cc2[nH]c(=O)oc12,105%
19,O=C(Nc1ccc(I)cc1F)c1cc(Br)ccc1O,16.3%
20,O=c1oc2ccc(-c3ccc(F)cc3F)cc2c(=O)n1-c1cccc(C(F)(F)F)c1,20.5%

row,SMILES,growth
1,O=C1c2cc(I)ccc2Oc2cc([N+](=O)[O-])ccc2N1c1ccc(Cl)cc1F,72.3%
2,C=CCN1C(=O)/C(=c2\sc3n(c2=O)NC2C(N=3)N(CC)C(=O)N2CC)c2ccccc21 (stereo not given),34.2%
3,O=C(c1ccccc1)N(C(=S)NCCc1ccc(Cl)cc1)c1ccc(Cl)cc1,87.4%
4,c1ccc(-c2ccc(-c3nc4ccccc4[nH]3)cc2)cc1,75.1%
5,CCCN1C(=O)N(CCC)C2C1NN=c1s/c(=C3\C(=O)N(C(C)C)c4ccccc43)c(=O)n12 (stereo not given),41.5%
6,COc1cc(C2C3=C(COC3=O)N(CCO)c3cc4c(cc32)OCCO4)cc(OC)c1O (stereo not given),27.1%
7,COc1cc(/C(C#N)=C/c2nc3c(N4CCOCC4)nc(Cl)nc3n2C)cc(OC)c1OC,8.43% (active)
8,CCOc1cc(Cl)c(C(C)NC(=O)c2cccc(OC)c2)cc1OCC (stereo not given),28.2%
9,NC(CCc1nc2ccccc2c(=O)[nH]1)C(=O)O (stereo not given),99.1%
10,Cc1c(-c2noc(-c3ccc([N+](=O)[O-])cc3)n2)no[n+]1[O-],89.4%
11,Cc1c(-c2csc(-n3nc(C(F)(F)F)cc3C(F)(F)F)n2)no[n+]1[O-],102%
12,O=C(NC1CCN(Cc2ccccc2)CC1)c1cc2nc(-c3ccc(Cl)s3)cc(C(F)(F)F)n2n1,118%
13,NCCOc1ncccc1/C=C1\c2ccccc2-c2ccc([N+](=O)[O-])cc21,-80.2% (active)
14,O=c1oc2ccc(-c3ccc(F)cc3F)cc2c(=O)n1-c1ccc(Cl)c(C(F)(F)F)c1,35.3%
15,COc1cc(OC)cc(N2C(=O)N(Cc3ccc(C(C)(C)C)cc3)c3ccccc3S2(=O)=O)c1,86.4%
16,NCCOc1ncccc1/C=C1\c2ccccc2-c2ccc(F)cc21,26.1%
17,COc1cc(C=C2C(=O)N(C)C(=O)N(C)C2=O)cc(CN2CCCCC2)c1O,104%
18,Nc1ncnc(N)c1NC(=O)c1ccc(OCc2ccccc2)cc1,106%
19,COc1cc(/C=C2\CN(C)C/C(=C\c3cc(CN4CCOCC4)c(O)c(OC)c3)C2=O)cc(CN2CCOCC2)c1O,57.8%
20,COc1cc(C2CC(c3ccc(Nc4nc(NCCO)nc(N5CCOCC5)n4)cc3)=NN2c2cc(Cl)cc(Cl)c2)cc(OC)c1OC (stereo not given),55%
